# Measurements taken from article PMC7862700, “An all-to-all approach to the identification of sequence-specific readers for epigenetic DNA modifications on cytosine”.
# Tests used:
# Assay in all cases: DAPPL (digital affinity profiling via proximity ligation, sequencing); 10 mM Tris-HCl pH 7.5, 50 mM NaCl, 1 mM DTT, 4% glycerol, room temperature, 30 min; GST-TFs on glutathione beads, 16-mer random dsDNA library, 0.1% formaldehyde crosslink after washing; high values mean tight binding
# FLI1 = biological target: T1, FLI1 (Homo sapiens, UniProt Q01543 1-452); details: protein: recombinant; tags: N-terminal GST; dsDNA, one strand shown
# T1 sequence: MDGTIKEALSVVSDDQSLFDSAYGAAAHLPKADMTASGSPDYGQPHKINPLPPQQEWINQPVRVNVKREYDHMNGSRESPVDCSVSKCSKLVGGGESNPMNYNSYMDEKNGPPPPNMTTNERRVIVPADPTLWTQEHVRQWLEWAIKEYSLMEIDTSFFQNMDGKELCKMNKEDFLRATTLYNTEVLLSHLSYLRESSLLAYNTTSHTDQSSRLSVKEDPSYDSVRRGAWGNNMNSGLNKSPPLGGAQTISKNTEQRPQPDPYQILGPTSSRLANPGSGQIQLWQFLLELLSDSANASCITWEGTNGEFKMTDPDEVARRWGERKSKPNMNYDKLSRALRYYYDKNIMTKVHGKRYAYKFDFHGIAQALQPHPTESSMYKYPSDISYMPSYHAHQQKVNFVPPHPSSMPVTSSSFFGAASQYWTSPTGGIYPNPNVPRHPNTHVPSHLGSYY
# Summary of the method: (§1)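 The binding signal reported is, for every hexamer, its read frequency for a factor over its read frequency for the tag-only sample. Reads came from pools of yeast-expressed, GST-fused human transcription factors on glutathione beads, barcoded with DNA and mixed with that sample, which were incubated with 200 nmole of a random double-stranded 16-mer DNA library in Tris/NaCl/DTT/glycerol buffer at room temperature for 30 min. After washing, the pools were crosslinked with 0.1% formaldehyde, proximity-ligated with BsaI/T4 ligase for 1 h at 37 °C, PCR-amplified and sequenced on an Illumina NextSeq500.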
# ELK1 = biological target: T2, ELK1 (Homo sapiens, UniProt P19419 1-428); details: protein: recombinant; tags: N-terminal GST; dsDNA, one strand shown
# T2 sequence: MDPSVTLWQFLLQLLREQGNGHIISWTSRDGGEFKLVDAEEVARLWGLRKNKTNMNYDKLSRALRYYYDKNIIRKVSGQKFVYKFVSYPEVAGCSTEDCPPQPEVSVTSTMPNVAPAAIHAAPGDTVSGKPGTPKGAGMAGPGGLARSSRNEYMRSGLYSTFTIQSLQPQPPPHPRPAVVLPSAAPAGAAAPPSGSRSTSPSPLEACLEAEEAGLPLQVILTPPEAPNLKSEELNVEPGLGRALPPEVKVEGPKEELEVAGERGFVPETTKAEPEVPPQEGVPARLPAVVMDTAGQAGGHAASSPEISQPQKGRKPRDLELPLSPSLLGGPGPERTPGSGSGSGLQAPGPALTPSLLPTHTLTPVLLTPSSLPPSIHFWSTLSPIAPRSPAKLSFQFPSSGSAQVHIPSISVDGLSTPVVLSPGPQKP
# Summary of the method: as §1
# GABPA = biological target: T3, GABPA (Homo sapiens, UniProt Q06546 1-454); details: protein: recombinant; tags: N-terminal GST; dsDNA, one strand shown
# T3 sequence: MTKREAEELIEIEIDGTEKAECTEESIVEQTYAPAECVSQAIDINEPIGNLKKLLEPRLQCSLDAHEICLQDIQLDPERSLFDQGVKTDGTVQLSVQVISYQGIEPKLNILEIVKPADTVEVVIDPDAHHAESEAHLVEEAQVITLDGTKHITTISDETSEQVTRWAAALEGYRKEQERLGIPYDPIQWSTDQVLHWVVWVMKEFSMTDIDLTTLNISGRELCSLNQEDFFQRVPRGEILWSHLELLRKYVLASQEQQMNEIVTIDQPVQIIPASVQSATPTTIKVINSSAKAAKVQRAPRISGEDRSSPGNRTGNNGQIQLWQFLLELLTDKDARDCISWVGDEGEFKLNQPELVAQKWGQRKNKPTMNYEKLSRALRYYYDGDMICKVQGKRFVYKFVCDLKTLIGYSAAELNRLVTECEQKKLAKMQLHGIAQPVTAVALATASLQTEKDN
# Summary of the method: as §1
# ERG = biological target: T4, ERG (Homo sapiens, UniProt P11308 1-479); details: protein: recombinant; tags: N-terminal GST; dsDNA, one strand shown
# T4 sequence: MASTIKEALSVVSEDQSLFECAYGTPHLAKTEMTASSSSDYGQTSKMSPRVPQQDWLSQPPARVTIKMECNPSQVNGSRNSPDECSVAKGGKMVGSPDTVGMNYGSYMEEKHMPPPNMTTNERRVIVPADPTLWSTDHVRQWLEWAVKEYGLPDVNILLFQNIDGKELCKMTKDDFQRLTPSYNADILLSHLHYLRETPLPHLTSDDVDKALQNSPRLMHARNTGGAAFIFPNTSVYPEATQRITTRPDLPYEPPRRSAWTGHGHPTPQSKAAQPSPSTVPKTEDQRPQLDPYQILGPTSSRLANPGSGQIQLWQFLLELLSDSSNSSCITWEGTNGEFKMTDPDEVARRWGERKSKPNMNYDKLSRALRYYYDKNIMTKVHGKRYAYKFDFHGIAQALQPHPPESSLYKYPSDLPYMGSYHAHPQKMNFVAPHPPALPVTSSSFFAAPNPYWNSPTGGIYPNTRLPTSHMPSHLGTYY
# Summary of the method: as §1
# ELF1 = ELF1 (Homo sapiens, UniProt P32519 1-619); details: protein: recombinant; tags: N-terminal GST; dsDNA, one strand shown
# Chain of ELF1 (P32519 whole entry): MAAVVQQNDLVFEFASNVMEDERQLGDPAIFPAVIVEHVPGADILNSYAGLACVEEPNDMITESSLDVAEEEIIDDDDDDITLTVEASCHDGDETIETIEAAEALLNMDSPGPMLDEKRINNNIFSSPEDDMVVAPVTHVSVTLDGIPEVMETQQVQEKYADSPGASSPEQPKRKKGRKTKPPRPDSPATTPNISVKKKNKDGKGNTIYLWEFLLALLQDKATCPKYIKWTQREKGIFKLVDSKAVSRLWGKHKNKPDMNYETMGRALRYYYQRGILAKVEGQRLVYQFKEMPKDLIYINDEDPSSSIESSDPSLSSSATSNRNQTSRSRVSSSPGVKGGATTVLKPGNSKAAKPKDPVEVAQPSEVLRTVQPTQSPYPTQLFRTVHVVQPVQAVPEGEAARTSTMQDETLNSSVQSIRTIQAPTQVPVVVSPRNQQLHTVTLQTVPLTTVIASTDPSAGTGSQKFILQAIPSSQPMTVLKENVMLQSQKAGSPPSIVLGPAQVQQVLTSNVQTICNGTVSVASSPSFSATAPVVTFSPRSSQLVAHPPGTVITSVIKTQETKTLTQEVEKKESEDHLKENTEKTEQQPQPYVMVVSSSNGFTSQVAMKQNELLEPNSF
# Summary of the method: as §1
# EHF = biological target: T5, EHF (Homo sapiens, UniProt Q9NZC4 1-300); details: protein: recombinant; tags: N-terminal GST; dsDNA, one strand shown
# T5 sequence: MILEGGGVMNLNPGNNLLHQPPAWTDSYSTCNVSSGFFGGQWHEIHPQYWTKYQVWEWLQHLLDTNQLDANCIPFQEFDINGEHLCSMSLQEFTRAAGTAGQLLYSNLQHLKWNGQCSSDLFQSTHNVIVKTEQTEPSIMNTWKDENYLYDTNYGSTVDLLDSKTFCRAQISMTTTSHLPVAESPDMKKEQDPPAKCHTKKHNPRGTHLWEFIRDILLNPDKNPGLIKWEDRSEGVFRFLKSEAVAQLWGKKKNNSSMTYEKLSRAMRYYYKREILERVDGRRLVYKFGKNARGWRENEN
# Summary of the method: as §1
# SPI1 = SPI1 (Homo sapiens, UniProt P17947 1-270); details: protein: recombinant; tags: N-terminal GST; dsDNA, one strand shown
# Summary of the method: as §1
# SPIB = SPIB (Homo sapiens, UniProt Q01892 1-262); details: protein: recombinant; tags: N-terminal GST; dsDNA, one strand shown
# Chain of SPIB (Q01892 whole entry): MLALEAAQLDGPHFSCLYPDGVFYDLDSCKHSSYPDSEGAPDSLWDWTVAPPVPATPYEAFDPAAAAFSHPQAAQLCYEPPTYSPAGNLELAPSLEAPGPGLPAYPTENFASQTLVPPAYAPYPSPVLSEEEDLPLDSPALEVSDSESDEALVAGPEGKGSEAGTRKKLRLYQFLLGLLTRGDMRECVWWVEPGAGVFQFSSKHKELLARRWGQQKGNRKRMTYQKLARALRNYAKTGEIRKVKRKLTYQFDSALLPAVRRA
# Summary of the method: as §1
# ELK3 = biological target: T6, ELK3 (Homo sapiens, UniProt P41970 1-407); details: protein: recombinant; tags: N-terminal GST; dsDNA, one strand shown
# T6 sequence: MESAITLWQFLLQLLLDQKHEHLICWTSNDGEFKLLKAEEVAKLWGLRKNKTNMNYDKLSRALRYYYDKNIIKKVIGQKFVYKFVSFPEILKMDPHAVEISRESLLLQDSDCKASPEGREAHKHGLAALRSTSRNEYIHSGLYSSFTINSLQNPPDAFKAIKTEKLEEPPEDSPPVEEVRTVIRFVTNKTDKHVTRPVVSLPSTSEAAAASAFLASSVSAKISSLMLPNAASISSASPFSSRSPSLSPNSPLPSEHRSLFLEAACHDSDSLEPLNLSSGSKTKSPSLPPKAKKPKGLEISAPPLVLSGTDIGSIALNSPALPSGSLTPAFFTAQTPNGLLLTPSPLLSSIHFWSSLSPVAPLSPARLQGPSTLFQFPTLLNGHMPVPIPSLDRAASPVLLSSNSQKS
# Summary of the method: as §1
# FEV = biological target: T7, FEV (Homo sapiens, UniProt Q99581 1-238); details: protein: recombinant; tags: N-terminal GST; dsDNA, one strand shown
# T7 sequence: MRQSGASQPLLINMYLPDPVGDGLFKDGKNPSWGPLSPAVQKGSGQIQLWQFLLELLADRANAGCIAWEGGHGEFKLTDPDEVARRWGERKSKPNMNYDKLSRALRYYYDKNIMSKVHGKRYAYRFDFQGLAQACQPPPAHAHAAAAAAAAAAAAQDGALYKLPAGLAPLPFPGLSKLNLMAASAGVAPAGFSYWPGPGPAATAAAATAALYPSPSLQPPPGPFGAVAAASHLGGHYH
# Summary of the method: as §1
# ETV5 = ETV5 (Homo sapiens, UniProt P41161 1-510); details: protein: recombinant; tags: N-terminal GST; dsDNA, one strand shown
# Chain of ETV5 (P41161 whole entry): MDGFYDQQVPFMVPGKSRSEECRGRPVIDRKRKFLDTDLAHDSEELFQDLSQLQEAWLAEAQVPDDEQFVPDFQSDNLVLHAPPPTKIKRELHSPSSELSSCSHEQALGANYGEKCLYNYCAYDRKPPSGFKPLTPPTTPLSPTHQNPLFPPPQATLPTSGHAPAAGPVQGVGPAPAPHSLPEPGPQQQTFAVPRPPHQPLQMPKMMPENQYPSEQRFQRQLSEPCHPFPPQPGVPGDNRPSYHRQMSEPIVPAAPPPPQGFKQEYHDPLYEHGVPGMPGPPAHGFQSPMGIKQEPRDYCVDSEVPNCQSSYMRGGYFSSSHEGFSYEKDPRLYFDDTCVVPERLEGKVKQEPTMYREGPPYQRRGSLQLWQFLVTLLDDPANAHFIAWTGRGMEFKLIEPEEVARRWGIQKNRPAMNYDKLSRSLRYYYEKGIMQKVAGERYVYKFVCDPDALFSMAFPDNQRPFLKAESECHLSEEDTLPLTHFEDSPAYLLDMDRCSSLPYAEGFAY
# Summary of the method: as §1
# HSF1 = HSF1 (Homo sapiens, UniProt Q00613 1-529); details: protein: recombinant; tags: N-terminal GST; chain copies: 3; dsDNA, one strand shown
# Chain of HSF1 (Q00613 whole entry): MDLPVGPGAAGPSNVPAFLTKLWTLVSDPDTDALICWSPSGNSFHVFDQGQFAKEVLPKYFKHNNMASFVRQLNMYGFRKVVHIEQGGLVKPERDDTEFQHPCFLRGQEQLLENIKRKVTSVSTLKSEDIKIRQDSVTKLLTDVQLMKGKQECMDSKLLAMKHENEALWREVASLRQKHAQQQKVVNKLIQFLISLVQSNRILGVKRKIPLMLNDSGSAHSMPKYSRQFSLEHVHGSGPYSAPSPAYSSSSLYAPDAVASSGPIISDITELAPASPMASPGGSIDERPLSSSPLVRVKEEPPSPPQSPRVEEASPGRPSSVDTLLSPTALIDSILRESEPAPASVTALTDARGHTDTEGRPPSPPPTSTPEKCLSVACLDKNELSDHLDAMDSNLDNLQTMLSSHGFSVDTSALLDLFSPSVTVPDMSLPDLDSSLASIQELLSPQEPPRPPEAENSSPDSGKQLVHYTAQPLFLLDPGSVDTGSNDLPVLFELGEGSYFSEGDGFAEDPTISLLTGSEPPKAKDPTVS
# Summary of the method: as §1
# SPIC = biological target: T8, SPIC (Homo sapiens, UniProt Q8N5J4 1-248); details: protein: recombinant; tags: N-terminal GST; dsDNA, one strand shown
# T8 sequence: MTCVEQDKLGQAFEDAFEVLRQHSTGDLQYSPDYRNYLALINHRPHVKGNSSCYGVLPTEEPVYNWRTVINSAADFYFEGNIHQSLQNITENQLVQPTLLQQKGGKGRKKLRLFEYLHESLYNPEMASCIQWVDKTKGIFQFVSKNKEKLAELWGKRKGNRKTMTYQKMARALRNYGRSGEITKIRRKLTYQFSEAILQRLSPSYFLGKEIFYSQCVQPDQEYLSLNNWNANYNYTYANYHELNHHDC
# Summary of the method: as §1
# ELF4 = ELF4 (Homo sapiens, UniProt Q99607 1-663); details: protein: recombinant; tags: N-terminal GST; dsDNA, one strand shown
# Chain of ELF4 (Q99607 whole entry): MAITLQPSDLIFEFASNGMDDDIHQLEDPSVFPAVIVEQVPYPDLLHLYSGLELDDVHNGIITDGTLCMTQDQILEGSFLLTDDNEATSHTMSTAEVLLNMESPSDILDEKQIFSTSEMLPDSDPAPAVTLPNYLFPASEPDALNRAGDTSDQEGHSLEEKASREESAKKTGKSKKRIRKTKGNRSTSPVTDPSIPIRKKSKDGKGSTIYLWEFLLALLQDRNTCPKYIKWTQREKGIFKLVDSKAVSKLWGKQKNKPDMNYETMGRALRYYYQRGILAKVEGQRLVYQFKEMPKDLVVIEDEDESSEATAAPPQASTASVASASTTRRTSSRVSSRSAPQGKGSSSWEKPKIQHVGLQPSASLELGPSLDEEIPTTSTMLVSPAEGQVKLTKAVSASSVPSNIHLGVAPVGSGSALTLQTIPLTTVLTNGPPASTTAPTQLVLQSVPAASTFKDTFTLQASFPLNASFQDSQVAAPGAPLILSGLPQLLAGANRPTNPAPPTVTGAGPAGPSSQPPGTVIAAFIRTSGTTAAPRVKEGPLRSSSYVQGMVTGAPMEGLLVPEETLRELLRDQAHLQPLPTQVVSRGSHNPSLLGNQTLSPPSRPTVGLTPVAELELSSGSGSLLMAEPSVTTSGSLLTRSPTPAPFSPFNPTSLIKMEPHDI
# Summary of the method: as §1
# ELK4 = biological target: T9, ELK4 (Homo sapiens, UniProt P28324-2 1-405); details: protein: recombinant; tags: N-terminal GST; dsDNA, one strand shown
# T9 sequence: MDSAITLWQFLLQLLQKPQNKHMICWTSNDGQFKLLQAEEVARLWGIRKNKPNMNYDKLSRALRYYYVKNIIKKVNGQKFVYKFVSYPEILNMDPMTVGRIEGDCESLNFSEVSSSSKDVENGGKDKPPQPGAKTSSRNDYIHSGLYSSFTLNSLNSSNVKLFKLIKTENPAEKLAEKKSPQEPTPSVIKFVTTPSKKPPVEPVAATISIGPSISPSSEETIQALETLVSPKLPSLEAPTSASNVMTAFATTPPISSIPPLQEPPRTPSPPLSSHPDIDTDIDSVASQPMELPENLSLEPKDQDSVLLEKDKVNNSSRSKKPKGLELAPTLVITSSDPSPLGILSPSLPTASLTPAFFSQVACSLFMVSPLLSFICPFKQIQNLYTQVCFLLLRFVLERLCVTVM
# Summary of the method: as §1
# ETV2 = biological target: T10, ETV2 (Homo sapiens, UniProt O00321 1-342); details: protein: recombinant; tags: N-terminal GST; dsDNA, one strand shown
# T10 sequence: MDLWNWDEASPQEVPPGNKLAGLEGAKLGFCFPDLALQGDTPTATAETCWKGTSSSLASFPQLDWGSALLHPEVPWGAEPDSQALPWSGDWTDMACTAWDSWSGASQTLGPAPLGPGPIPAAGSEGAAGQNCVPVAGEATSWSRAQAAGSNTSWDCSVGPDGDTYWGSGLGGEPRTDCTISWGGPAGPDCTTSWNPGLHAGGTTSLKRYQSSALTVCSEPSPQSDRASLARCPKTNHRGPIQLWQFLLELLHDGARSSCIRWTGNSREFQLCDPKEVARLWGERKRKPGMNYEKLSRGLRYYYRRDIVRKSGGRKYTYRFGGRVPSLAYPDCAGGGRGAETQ
# Summary of the method: as §1
# ELF3 = biological target: T11, ELF3 (Homo sapiens, UniProt P78545 1-371); details: protein: recombinant; tags: N-terminal GST; dsDNA, one strand shown
# T11 sequence: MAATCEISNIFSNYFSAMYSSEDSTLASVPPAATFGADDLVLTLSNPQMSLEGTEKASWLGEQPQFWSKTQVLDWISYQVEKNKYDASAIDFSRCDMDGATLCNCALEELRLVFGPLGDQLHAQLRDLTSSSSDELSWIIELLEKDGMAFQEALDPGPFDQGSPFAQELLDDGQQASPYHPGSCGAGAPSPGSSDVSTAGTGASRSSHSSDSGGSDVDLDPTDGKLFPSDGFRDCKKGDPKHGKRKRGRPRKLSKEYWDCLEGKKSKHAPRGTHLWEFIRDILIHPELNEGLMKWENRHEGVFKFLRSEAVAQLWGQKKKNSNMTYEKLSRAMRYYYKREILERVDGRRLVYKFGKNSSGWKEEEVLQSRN
# Summary of the method: as §1
# CRX = CRX (Homo sapiens, UniProt O43186 1-299); details: protein: recombinant; tags: N-terminal GST; dsDNA, one strand shown
# Chain of CRX (O43186 whole entry): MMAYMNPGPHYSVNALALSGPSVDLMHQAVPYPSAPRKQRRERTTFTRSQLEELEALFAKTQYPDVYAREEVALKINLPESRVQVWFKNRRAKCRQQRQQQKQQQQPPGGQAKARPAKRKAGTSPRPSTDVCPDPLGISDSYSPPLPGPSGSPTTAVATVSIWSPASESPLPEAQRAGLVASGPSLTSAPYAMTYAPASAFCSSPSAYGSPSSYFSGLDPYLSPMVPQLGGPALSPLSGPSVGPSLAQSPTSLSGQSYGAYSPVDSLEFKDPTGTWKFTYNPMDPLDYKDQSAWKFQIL
# Summary of the method: as §1
# ETV1 = ETV1 (Homo sapiens, UniProt P50549 1-477); details: protein: recombinant; tags: N-terminal GST; dsDNA, one strand shown
# Chain of ETV1 (P50549 whole entry): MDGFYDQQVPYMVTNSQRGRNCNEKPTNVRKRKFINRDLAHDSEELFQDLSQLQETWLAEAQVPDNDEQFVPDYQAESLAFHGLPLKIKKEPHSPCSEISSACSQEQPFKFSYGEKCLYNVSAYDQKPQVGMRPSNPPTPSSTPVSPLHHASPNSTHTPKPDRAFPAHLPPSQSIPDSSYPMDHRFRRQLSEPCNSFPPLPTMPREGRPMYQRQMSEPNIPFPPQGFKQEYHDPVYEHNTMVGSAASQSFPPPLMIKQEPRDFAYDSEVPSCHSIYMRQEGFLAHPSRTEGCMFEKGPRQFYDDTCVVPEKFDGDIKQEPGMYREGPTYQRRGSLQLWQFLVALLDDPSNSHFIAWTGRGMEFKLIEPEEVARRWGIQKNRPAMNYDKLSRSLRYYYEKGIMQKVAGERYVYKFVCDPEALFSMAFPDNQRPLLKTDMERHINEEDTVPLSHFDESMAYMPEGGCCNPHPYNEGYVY
# Summary of the method: as §1
sequence,measurement,setting,value
TAGTTA,binding signal,FLI1,"1.19 fold enrichment (6-mer frequency, TF over GST control)"
same,binding signal,ELK1,"1.2 fold enrichment (6-mer frequency, TF over GST control)"
same,binding signal,GABPA,"1.2 fold enrichment (6-mer frequency, TF over GST control)"
same,binding signal,ERG,"1.12 fold enrichment (6-mer frequency, TF over GST control)"
same,binding signal,ELF1,"1.11 fold enrichment (6-mer frequency, TF over GST control)"
same,binding signal,EHF,"1.12 fold enrichment (6-mer frequency, TF over GST control)"
same,binding signal,SPI1,"1.09 fold enrichment (6-mer frequency, TF over GST control)"
same,binding signal,SPIB,"1.19 fold enrichment (6-mer frequency, TF over GST control)"
same,binding signal,ELK3,"1.12 fold enrichment (6-mer frequency, TF over GST control)"
same,binding signal,FEV,"1.07 fold enrichment (6-mer frequency, TF over GST control)"
same,binding signal,ETV5,"1.19 fold enrichment (6-mer frequency, TF over GST control)"
same,binding signal,HSF1,"1.26 fold enrichment (6-mer frequency, TF over GST control)"
same,binding signal,SPIC,"1.11 fold enrichment (6-mer frequency, TF over GST control)"
same,binding signal,ELF4,"1.15 fold enrichment (6-mer frequency, TF over GST control)"
same,binding signal,ELK4,"1.26 fold enrichment (6-mer frequency, TF over GST control)"
same,binding signal,ETV2,"1.09 fold enrichment (6-mer frequency, TF over GST control)"
same,binding signal,ELF3,"1.29 fold enrichment (6-mer frequency, TF over GST control)"
same,binding signal,CRX,"1.54 fold enrichment (6-mer frequency, TF over GST control)"
same,binding signal,ETV1,"1.05 fold enrichment (6-mer frequency, TF over GST control)"
